7 compounds from ChEMBL document CHEMBL1961873, “Compounds: GSK PKIS; Assays: Nanosyn kinase panel” (2012) can be followed below.

The structures appear in SMILES notation.

Experiment [1] has as its target Mitogen-activated protein kinase 3 (Homo sapiens) (UniProt P27361). The note with it: at 1 µM.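 Note: values are mean percent inhibition of MAPK3.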
In experiment [2] the target is SRSF protein kinase 3 (Homo sapiens) (UniProt Q9UPE1). The note with it: at 0.1 µM.
For experiment [3] the target is unchanged. The following applies: at 1 µM.
For experiment [4], the target named is Mitogen-activated protein kinase 14 (Homo sapiens) (UniProt Q16539). The following applies: at 0.1 µM.
Sequence of Mitogen-activated protein kinase 14 (Homo sapiens) (Q16539 whole entry): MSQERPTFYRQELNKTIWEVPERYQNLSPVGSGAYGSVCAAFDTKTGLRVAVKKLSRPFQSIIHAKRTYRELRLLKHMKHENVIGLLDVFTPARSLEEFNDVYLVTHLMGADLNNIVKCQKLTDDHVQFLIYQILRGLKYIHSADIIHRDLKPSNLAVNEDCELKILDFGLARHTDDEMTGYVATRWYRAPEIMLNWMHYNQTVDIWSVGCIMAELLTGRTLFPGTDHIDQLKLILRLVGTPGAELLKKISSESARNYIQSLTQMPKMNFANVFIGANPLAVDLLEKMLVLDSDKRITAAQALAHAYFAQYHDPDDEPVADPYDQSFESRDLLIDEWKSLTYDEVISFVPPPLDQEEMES
Experiment [5] has the same target. The following applies: at 1 µM.
For experiment [6], the target named is Mitogen-activated protein kinase 11 (Homo sapiens) (UniProt Q15759). The following applies: at 0.1 µM.
Sequence of Mitogen-activated protein kinase 11 (Homo sapiens) (Q15759 whole entry): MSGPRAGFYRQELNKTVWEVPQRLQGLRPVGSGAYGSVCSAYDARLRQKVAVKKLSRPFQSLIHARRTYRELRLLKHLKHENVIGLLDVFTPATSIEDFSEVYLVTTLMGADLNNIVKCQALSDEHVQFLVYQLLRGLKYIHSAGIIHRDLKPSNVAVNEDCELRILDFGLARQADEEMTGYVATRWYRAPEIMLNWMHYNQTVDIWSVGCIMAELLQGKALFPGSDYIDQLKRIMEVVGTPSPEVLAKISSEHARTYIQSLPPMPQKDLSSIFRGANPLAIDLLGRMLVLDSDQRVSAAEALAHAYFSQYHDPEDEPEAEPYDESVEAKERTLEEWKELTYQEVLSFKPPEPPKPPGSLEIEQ
For experiment [7] the target is unchanged. The note with it: at 1 µM.
In experiment [8] the target is T1, Mitogen-activated protein kinase 13 (Homo sapiens) (UniProt O15264).
T1 sequence (whole entry): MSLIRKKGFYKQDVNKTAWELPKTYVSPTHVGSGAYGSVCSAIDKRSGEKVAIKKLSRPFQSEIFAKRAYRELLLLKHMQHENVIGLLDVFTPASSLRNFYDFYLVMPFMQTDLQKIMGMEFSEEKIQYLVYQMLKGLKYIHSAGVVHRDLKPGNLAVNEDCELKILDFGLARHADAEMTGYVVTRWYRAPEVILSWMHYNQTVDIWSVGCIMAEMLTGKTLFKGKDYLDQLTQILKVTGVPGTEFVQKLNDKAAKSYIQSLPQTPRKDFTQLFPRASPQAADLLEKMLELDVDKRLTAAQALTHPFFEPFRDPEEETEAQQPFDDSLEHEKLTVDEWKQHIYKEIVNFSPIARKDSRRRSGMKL
The following applies: at 0.1 µM.

Experiment [9] addresses T1, Mitogen-activated protein kinase 13 (Homo sapiens). The note with it: at 1 µM.
The target in experiment [10] is T2, Mitogen-activated protein kinase 12 (Homo sapiens) (UniProt P53778).
T2 sequence (whole entry): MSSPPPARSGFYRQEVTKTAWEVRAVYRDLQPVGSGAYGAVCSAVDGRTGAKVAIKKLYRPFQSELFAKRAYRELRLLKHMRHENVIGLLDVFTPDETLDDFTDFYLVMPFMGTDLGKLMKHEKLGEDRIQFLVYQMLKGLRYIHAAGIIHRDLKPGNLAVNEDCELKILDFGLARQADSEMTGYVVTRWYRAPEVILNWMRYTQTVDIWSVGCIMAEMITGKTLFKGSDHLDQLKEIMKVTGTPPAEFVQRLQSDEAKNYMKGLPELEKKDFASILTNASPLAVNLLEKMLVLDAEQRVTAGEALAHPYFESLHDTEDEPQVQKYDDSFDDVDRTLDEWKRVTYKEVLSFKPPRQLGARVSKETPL
The following applies: at 0.1 µM.

In experiment [11] the target is T2, Mitogen-activated protein kinase 12 (Homo sapiens). The note with it: at 1 µM.
The target in experiment [12] is SRSF protein kinase 1 (Homo sapiens) (UniProt Q96SB4). The note with it: at 0.1 µM.
Sequence of SRSF protein kinase 1 (Homo sapiens) (Q96SB4 whole entry): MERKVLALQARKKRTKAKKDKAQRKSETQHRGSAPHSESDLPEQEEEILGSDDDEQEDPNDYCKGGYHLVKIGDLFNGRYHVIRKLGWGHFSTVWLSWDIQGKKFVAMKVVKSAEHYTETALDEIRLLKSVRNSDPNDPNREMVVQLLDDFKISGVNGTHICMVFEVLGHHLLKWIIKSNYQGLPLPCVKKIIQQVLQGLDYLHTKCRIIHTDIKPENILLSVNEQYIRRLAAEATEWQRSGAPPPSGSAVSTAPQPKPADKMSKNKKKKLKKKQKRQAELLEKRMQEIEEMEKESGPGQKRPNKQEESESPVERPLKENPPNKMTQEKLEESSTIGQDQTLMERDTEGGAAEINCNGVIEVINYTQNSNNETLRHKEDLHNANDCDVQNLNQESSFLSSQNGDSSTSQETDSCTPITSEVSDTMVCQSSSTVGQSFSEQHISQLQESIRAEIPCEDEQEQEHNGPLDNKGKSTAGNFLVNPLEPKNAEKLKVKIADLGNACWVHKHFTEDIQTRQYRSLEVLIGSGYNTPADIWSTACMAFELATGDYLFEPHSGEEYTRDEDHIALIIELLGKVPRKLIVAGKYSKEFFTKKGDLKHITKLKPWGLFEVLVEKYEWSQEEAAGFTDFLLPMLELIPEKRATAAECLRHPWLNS
For experiment [13] the target is unchanged. The note with it: at 1 µM.
In experiment [14] the target is Phosphatidylinositol 4,5-bisphosphate 3-kinase catalytic subunit alpha isoform (Homo sapiens) (UniProt P42336). The following applies: at 0.1 µM.
Sequence of Phosphatidylinositol 4,5-bisphosphate 3-kinase catalytic subunit alpha isoform (Homo sapiens) (P42336 whole entry, canonical isoform): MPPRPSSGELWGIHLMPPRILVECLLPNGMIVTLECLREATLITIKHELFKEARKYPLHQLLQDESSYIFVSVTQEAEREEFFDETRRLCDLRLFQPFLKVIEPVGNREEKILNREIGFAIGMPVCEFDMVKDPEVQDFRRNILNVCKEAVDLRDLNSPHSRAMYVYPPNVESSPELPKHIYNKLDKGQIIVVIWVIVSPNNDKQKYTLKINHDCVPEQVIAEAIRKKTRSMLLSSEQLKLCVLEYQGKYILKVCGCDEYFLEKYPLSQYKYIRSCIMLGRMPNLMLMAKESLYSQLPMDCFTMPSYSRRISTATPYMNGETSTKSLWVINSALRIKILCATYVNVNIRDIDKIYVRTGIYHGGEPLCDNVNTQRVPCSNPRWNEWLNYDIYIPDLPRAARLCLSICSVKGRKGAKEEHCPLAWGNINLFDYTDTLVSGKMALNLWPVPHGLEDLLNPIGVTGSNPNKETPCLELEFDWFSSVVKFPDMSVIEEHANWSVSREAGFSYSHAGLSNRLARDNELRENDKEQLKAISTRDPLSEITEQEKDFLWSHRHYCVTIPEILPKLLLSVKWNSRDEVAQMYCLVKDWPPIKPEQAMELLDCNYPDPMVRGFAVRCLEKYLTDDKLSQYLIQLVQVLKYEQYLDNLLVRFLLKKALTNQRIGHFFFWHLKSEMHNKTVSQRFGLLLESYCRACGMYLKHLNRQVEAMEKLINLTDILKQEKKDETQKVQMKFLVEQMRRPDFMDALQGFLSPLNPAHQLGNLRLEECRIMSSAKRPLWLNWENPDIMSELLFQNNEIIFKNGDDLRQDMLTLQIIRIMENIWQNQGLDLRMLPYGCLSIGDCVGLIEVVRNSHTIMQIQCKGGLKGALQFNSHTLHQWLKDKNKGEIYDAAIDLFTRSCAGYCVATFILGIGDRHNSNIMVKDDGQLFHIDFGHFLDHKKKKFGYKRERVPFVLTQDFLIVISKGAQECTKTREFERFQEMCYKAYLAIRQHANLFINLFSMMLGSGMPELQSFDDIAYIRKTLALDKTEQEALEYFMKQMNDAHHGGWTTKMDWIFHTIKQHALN
Experiment [15] has the same target. The following applies: at 1 µM.
Experiment [16] concerns the target T3, Phosphatidylinositol 4,5-bisphosphate 3-kinase catalytic subunit delta isoform (Homo sapiens) (UniProt O00329).
T3 sequence (whole entry): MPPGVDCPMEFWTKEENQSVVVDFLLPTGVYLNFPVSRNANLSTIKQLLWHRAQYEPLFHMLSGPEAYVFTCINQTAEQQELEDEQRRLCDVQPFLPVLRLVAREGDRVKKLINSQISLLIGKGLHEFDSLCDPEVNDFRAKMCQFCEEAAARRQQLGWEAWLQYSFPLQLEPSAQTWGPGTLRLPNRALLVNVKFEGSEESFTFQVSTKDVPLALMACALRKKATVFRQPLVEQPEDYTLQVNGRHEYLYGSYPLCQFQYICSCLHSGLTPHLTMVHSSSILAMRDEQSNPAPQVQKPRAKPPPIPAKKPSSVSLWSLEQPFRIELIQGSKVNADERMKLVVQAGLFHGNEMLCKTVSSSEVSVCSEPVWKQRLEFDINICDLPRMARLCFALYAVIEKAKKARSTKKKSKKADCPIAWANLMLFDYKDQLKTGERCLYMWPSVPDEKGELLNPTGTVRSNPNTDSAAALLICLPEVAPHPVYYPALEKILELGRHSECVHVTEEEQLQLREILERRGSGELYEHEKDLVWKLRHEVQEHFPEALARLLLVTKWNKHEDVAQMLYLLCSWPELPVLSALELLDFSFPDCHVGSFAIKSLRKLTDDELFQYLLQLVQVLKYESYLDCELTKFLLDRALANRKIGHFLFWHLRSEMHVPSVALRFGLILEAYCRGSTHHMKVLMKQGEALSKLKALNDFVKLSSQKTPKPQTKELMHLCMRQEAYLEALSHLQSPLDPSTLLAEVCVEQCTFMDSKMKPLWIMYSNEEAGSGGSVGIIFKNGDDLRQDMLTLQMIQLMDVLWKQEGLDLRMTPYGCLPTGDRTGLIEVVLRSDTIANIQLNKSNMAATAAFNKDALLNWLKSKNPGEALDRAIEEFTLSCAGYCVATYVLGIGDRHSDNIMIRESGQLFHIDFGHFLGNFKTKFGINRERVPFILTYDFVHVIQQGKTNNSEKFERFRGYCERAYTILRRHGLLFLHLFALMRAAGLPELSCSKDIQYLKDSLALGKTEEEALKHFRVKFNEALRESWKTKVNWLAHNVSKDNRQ
The following applies: at 0.1 µM.

In experiment [17] the target is T3, Phosphatidylinositol 4,5-bisphosphate 3-kinase catalytic subunit delta isoform (Homo sapiens). The note with it: at 1 µM.
Experiment [18] deals with Phosphatidylinositol 4-kinase beta (Homo sapiens) (UniProt Q9UBF8). The note with it: at 0.1 µM.
Sequence of Phosphatidylinositol 4-kinase beta (Homo sapiens) (Q9UBF8 2-816 limits assumed): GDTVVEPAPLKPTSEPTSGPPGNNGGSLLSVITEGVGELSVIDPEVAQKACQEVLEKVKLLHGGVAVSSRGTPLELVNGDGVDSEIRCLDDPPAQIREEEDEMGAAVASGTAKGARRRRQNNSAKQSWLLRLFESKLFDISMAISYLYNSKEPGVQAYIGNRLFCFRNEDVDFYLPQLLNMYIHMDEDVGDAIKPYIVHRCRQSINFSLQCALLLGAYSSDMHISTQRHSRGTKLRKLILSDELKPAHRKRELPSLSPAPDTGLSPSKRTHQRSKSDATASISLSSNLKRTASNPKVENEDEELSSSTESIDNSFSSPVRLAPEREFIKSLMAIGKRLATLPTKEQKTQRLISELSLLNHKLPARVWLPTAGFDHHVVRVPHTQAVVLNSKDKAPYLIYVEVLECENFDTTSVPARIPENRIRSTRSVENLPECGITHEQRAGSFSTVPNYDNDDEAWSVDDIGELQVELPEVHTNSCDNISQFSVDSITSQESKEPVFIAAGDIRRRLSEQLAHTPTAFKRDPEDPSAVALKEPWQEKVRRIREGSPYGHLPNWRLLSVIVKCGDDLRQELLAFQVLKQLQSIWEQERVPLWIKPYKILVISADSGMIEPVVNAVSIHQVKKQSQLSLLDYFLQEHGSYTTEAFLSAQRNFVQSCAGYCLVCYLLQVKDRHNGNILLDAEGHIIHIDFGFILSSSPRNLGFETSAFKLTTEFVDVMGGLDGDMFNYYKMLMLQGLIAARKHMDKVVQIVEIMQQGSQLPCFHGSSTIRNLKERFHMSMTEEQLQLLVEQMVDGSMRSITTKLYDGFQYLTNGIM
Experiment [19] shares this target. The following applies: at 1 µM.
Experiment [20] deals with Sphingosine kinase 1 (Homo sapiens) (UniProt Q9NYA1). The following applies: at 0.1 µM.
Sequence of Sphingosine kinase 1 (Homo sapiens) (Q9NYA1 whole entry): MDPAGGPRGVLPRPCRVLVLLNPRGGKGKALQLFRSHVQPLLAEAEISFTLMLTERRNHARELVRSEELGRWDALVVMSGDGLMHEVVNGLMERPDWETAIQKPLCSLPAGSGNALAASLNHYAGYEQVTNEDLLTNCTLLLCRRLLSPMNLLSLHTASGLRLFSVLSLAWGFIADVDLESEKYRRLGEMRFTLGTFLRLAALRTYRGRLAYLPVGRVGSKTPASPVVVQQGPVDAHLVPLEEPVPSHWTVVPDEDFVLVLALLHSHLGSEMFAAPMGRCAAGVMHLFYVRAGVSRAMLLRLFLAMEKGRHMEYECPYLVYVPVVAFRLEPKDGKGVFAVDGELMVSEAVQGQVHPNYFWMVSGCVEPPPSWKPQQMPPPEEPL

Sequence of SRSF protein kinase 3 (Homo sapiens) (Q9UPE1 whole entry): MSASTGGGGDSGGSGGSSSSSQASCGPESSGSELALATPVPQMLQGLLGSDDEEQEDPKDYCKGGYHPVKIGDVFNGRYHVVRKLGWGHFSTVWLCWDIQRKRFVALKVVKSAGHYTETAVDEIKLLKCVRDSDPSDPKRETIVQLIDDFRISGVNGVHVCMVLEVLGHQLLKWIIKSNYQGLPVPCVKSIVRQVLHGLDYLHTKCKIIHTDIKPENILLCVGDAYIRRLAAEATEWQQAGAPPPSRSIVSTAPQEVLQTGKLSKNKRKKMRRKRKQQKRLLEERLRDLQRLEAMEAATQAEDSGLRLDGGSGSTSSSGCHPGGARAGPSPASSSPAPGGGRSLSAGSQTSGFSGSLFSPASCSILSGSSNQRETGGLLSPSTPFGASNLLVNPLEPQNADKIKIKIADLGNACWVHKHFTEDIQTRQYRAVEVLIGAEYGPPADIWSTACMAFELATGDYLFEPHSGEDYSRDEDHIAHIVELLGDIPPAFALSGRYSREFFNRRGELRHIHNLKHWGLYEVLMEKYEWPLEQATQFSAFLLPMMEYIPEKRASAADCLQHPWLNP
Sequence of Mitogen-activated protein kinase 3 (Homo sapiens) (P27361 whole entry): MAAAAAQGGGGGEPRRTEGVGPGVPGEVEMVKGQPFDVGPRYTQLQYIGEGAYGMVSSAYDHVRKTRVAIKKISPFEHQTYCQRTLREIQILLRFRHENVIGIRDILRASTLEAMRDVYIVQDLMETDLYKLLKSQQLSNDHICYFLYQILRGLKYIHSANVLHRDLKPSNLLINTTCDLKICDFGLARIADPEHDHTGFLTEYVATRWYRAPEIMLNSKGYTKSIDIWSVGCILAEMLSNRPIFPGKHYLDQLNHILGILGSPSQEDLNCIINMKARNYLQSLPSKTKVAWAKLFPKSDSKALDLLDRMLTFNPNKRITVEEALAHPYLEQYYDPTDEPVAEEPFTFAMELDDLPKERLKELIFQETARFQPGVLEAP

What is called inhibition is the drop in the measured response relative to a control, in per cent. `COc1cc2ncn(-c3cc(O[C@@H](C)c4ccccc4Cl)c(C(N)=O)s3)c2cc1OC`: the inhibition in [1] is 3.07%; in experiment [2], -3.53%; in [3] it was -0.07%; in experiment [4], 6.72%; in [5], 7.39%; in experiment [6], 3.1%. The inhibition in experiment [7] is 2.35%; in experiment [8], 4.76%; in experiment [9], 3.82%; in experiment [10], 3.18%; in experiment [11], 3.72%; in experiment [12] it was -2.61%. Also, the inhibition was -2.08% in experiment [13]; 4.55% in [14]; 11.5% in experiment [15]; 2.44% in experiment [16]; 10.6% in [17]; 3.29% in experiment [18]. Moreover, the inhibition in experiment [19] is -6.07%; in experiment [20] it was 1.31%.
As for `CCn1c(-c2nonc2N)nc2cncc(C(=O)N3CC[C@H](N)C3)c21`, the inhibition in experiment [1] is 2.72%; in experiment [2], -3.11%; in [3], -1.83%; in [4], -0.78%; in experiment [5], 10.7%; in experiment [6], 3.38%. Also, the inhibition is 9.04% in [7]; 2.29% in experiment [8]; 5.01% in [9]; 0.14% in experiment [10]; 3.17% in experiment [11]; -1.03% in experiment [12]. For the same compound, the inhibition in [13] is -0.35%; in [14], 5.37%; in experiment [15] it was 4.64%; in [16], 3.17%; in experiment [17], 3.95%; in [18] it was -6.46%. Besides, the figures for the inhibition in experiment [19] and in experiment [20] were -9.74% and -0.79%, respectively.
As for `NC(=O)c1ccc(-c2nc(-c3ccccn3)c(-c3ccc4c(c3)OCO4)[nH]2)cc1`, the inhibition in experiment [1] is 1.38%; in [2], -1.12%; in [3], 0.34%; in experiment [4], 7.26%; in experiment [5], 15.5%; in experiment [6] it was 5.42%. In addition, the inhibition was 10.6% in experiment [7]; 1.16% in [8]; 2.44% in experiment [9]; 0.17% in [10]; 1.74% in [11]; -2.38% in experiment [12]. Besides, the inhibition in experiment [13] is -2.03%; in experiment [14], 1.4%; in experiment [15], -0.55%; in experiment [16] it was 0.37%; in experiment [17] it was 2.45%; in experiment [18], -5.45%. Besides, the inhibition in [19] is -2.85%; in [20], 3.02%.
Consider `Cc1nnc(-c2ccc(C)c(-c3ccc(C(=O)Nc4cccc(C#N)c4)cc3)c2)o1`, for which the inhibition was 5.78% in experiment [1]; -2.92% in experiment [2]; -1.26% in [3]; 5.2% in experiment [6]; 22.9% in experiment [7]; 3.5% in experiment [8]. Moreover, the inhibition in [9] was 1.58%; in experiment [10], -0.3%; in experiment [11] it was 1.19%; in experiment [12], -1.96%; in experiment [13], -1.67%; in experiment [14], 2.12%. Also, the inhibition in [15] was 1.71%; in [16], 1.98%; in experiment [17], 1.12%; in experiment [18], -1.86%; in experiment [19] it was 0.49%; in experiment [20], -2.17%.
For the compound `Fc1cccc(COc2ccc(Nc3ncnc4cc(-c5ccc[nH]5)sc34)cc2Cl)c1`, the inhibition in [1] is 1.55%; in experiment [2] it was -2.27%; in experiment [3], -1.34%; in [4] it was 1.24%; in experiment [5], 4.89%; in experiment [6], 0.23%. The inhibition in experiment [7] is -0.16%; in experiment [8] it was 1.98%; in experiment [9], 2.15%; in [10], 4.35%; in [11], 2.1%; in experiment [12], -1.71%. Moreover, the inhibition in experiment [13] is -1.58%; in experiment [14], 3.58%; in experiment [15], 10.8%; in [16] it was 2.77%; in experiment [17], 9.44%; in experiment [18], -8.05%. For the same compound, the inhibition in experiment [19] was determined as 2.94%; in experiment [20], 1.48%.
In the case of `CS(=O)(=O)CCNCc1ccc(-c2ccc3ncnc(Nc4ccc(OCc5ccccc5)c(Cl)c4)c3c2)o1`, the inhibition is 0.5% in experiment [1]; 2.57% in experiment [2]; 4.72% in [3]; -0.17% in [4]; 3.25% in [5]; -1.17% in experiment [6]. Moreover, the inhibition in experiment [7] was 0.8%; in experiment [8], 0.47%; in experiment [9], 2.09%; in experiment [10], 1.33%; in [11], 6.3%; in experiment [12], -1.42%. In addition, the inhibition in experiment [13] was 1.52%; in [14] it was -1.12%; in experiment [15] it was -0.19%; in experiment [16] it was -2.16%; in experiment [17] it was -1.17%; in experiment [18], -0.03%. Moreover, the inhibition was found to be 3.61% in experiment [19] and 1.23% in experiment [20].
Turning to `CS(=O)(=O)CCNCc1ccc(-c2ccc3ncnc(Nc4ccc(OCc5cccc(F)c5)c(C(F)(F)F)c4)c3c2)o1`, the inhibition was 2.51% in [1]; -1.77% in experiment [2]; -0.64% in [3]; 4.28% in [4]; 11.8% in experiment [5]; 3.77% in [6]. For the same compound, the inhibition is 8.93% in experiment [7]; 1.37% in [8]; 5.37% in [9]; 1.92% in experiment [10]; 3.16% in experiment [11]; -1.9% in experiment [12]. Moreover, the inhibition was -0.25% in experiment [13]; 3.86% in experiment [14]; 7.14% in [15]; 2.85% in experiment [16]; 7.89% in experiment [17]; -2.15% in experiment [19]. Further, the inhibition in [20] was -0.87%.
